In PubChem BioAssay (EPA / NIEHS):
Records with an inconclusive call do not appear. The source made the active and inactive calls. How the source made its calls, unless noted: active means hit-call score of the fitted dose curve at least 0.9, where 1 is the maximum; inactive means score below 0.9. Peptide text beside a SMILES is read from it.

Key:
[1] = CCTE_Shafer_MEA_acute_burst_number: CCTE's Neural Acute Assay for Single-Electrode Bursts, Shafer Lab (AID 2284013)
Method in brief: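 Rat cortical cultures, DIV 13/15; 40 min baseline, then 40 min with compound 0.03-40 uM, 37 C. Spikes: 300-5000 Hz band-pass, threshold 8x rms noise. Readout = % change in single-electrode bursts vs baseline, loss-of-signal fit.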

[2] = CCTE_Shafer_MEA_acute_per_burst_spike_number_mean: CCTE's Neural Acute Assay for Average Number of Spikes Per Burst, Shafer Lab (AID 2284015);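 further: hits are decreases in mean spikes per burst versus baseline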
Method in brief: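 Primary rat cortical neurons on 48-well MEA plates, treated on DIV 13 or 15 at 0.03-40 uM. Spontaneous activity recorded 40 min before and 40 min after compound at 37 C; percent change in mean spikes per single-electrode burst per well, fitted in the loss direction versus DMSO.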

[3] = CCTE_Shafer_MEA_acute_burst_percentage_mean: CCTE's Neural Acute Assay for Percentage of Spikes in a Burst, Shafer Lab (AID 2284017);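 on AC50: curve fitted for loss of signal so potency reflects decreased burst percentage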
Method in brief: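 Primary rat cortical neurons on 16-electrode MEA wells; 40 min baseline recorded at DIV 13 or 15, then 40 min after compound (0.03-40 uM) at 37 C. Well-mean fraction of spikes in single-electrode bursts; percent change from baseline, DMSO as negative control.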

[4] = CCTE_Shafer_MEA_acute_burst_percentage_std: CCTE's Neural Acute Assay for Standard Deviation of Burst Percentage, Shafer Lab (AID 2284018);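 further: fitted in the negative direction so actives lower burst percentage SD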
Method in brief: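 Primary rat cortical neurons on 16-electrode MEA wells were recorded 40 min at baseline (DIV 13 or 15), then 40 min after compound (0.03-40 uM), at 37 C. Well value is SD across electrodes of spikes-in-bursts/total spikes; endpoint is percent change, DMSO-referenced.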

[5] = CCTE_Shafer_MEA_acute_per_network_burst_spike_number_mean: CCTE's Neural Acute Assay for Average Number of Spikes in a Network Burst, Shafer Lab (AID 2284019)
Method in brief: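 Primary rat cortical neurons on 16-electrode MEA wells, DIV 13 or 15, 37 C; 40-min baseline then 40-min recording with compound (0.03-40 uM). Spikes per network burst (total spikes/number of bursts) expressed as percent change from baseline, DMSO reference.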

[6] = CCTE_Shafer_MEA_acute_per_network_burst_spike_number_std: CCTE's Neural Acute Assay for Standard Deviation of Number of Spikes in a Network Burst, Shafer Lab (AID 2284020);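 further: fitted for decrease in spike-number SD versus DMSO so actives lower it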
Method in brief: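 Primary rat cortical neurons on 48-well MEAs (16 electrodes/well) recorded at DIV 13 or 15: 40-min baseline, then 40 min with compound (0.03-40 uM), 37 C. Value is percent change in SD of spikes per network burst, relative to DMSO.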

[7] = CCTE_Shafer_MEA_acute_per_network_burst_electrodes_number_mean: CCTE's Neural Acute Assay for Mean Number of Electrodes in a Network Burst, Shafer Lab (AID 2284021);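 further: curves fitted for decreases only so hits reduce electrodes per burst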
Method in brief: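 Rat primary cortical neurons on 16-electrode MEA wells were recorded 40 min at baseline on DIV 13 or 15, then 40 min after compound (0.03-40 uM), at 37 C. Value is percent change per well, fitted in loss direction versus DMSO.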

[8] = CCTE_Shafer_MEA_acute_cross_correlation_area: CCTE's Neural Acute Assay for Area of Cross Correlation, Shafer Lab (AID 2284024);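 further: area under pooled inter-electrode spike cross-correlation near zero lag as percent change from own baseline; curves fitted for loss of cross-correlation area so actives lower synchrony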
Method in brief: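 Primary rat cortical neurons on 48-well MEA plates (16 electrodes/well) were recorded 40 min at baseline on DIV 13 or 15, then 40 min with compound (0.03-40 uM) at 37 C; cross-correlation area expressed as percent change from baseline.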

[9] = CCTE_Shafer_MEA_acute_cross_correlation_HWHM: CCTE's Neural Acute Assay for Cross Correlation at Half Width at Half Maximum, Shafer Lab (AID 2284026);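 further: percent change per well from pre-dose baseline in spike cross-correlogram half width; hits are a decrease in cross-correlogram half width relative to DMSO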
Method in brief: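 Primary rat cortical neurons on 16-electrode MEA wells; 40-min baseline on DIV 13 or 15, then 40-min recording with compound (0.03-40 uM) at 37 C. HWHM of spike cross-correlogram expressed as percent change from baseline per well, DMSO reference.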

[10] = biological target: Estrogen receptor (Homo sapiens) (UniProt P03372); test: CCTE_Deisenroth_AIME_384WELL_LUC_Active: CCTE's 384-well Estrogen Receptor Transactivation Assay with AIME metabolic competence (ERTA luciferase; metabolism positive), Deisenroth Lab (AID 2284030; active means hit-call score of the fitted dose curve at least 0.9, where 1 is the maximum)
Sequence of Estrogen receptor (Homo sapiens) (P03372 whole entry, looked up): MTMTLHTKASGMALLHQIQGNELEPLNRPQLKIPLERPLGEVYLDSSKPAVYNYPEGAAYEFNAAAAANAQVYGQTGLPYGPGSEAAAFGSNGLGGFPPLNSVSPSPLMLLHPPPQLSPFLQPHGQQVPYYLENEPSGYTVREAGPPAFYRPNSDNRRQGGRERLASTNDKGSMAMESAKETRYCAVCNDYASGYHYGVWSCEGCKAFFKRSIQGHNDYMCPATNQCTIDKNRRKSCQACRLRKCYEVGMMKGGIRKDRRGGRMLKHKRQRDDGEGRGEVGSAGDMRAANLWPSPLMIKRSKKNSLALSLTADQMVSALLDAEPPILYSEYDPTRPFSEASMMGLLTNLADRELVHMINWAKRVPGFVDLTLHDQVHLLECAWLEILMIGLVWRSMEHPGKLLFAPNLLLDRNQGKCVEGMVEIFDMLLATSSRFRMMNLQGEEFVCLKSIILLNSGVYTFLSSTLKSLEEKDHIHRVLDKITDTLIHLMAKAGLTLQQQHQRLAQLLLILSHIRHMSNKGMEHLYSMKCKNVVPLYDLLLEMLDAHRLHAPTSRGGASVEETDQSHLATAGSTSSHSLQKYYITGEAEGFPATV
Method in brief: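 Test chemicals (10-point series, 0.002 - 200 uM) were preincubated 2 hours with alginate-immobilized phenobarbital/beta-naphthoflavone-induced male Sprague Dawley rat liver S9; conditioned medium then went onto VM7Luc4E2 breast cells for 24 hour. Luciferase gain-of-signal fitted relative to 17beta-estradiol.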

[11] = CCTE_Shafer_MEA_dev_firing_rate_mean: CCTE's Neural Network Formation Assay for Mean Firing Rate, Shafer Lab (AID 2284031)
Method in brief: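 Primary rat cortical neurons on 48-well, 16-electrode MEAs (PEI-coated, laminin at plating), exposed from day 0 with compound renewed at DIV 5 and 9. Spikes recorded DIV 5, 7, 9, 12; well-mean firing rate collapsed to trapezoidal AUC, loss-of-signal vs DMSO.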

[12] = CCTE_Shafer_MEA_dev_per_burst_spike_percent: CCTE's Neural Network Formation Assay for Percent of Spikes in a Burst, Shafer Lab (AID 2284032)
Method in brief: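 Rat primary cortical neurons on 16-electrode MEA wells, dosed from plating day 0 for 12 days with renewal on DIV 5 and 9; spikes-in-bursts percentage averaged over bursting electrodes, collapsed as AUC across days 5, 7, 9, 12; loss direction versus DMSO.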

[13] = CCTE_Deisenroth_AIME_384WELL_CTox_Active: Cytotoxicity Assessment (CTOX) in CCTE's 384-well Estrogen Receptor Transactivation Assay with AIME metabolic competence (metabolism positive), Deisenroth Lab (AID 2284037; active means hit-call score of the fitted dose curve at least 0.9, where 1 is the maximum;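 further: activity means signal loss indicating cell death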)
Method in brief: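 VM7Luc4E2 breast cells received medium pre-incubated 2 h with chemical over alginate microspheres holding induced male Sprague Dawley rat liver S9; viability read 24 h later by protease-substrate fluorescence. Loss of signal, bidirectional fit, 0.002–200 uM.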

[14] = biological target: Estrogen receptor (Homo sapiens) (UniProt P03372); test: CCTE_Deisenroth_AIME_384WELL_LUC_Inactive: CCTE's 384-well Estrogen Receptor Transactivation Assay without AIME metabolic competence (ERTA luciferase; metabolism negative), Deisenroth Lab (AID 2284038; active means hit-call score of the fitted dose curve at least 0.9, where 1 is the maximum;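 further: hits raise estrogen receptor luciferase signal so potencies reflect agonists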)
Method in brief: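 Chemicals (10-point series, 0.002 - 200 uM) were incubated 2 hours with alginate-water microsphere lids lacking S9, then the conditioned medium was transferred to VM7Luc4E2 breast cells for 24 hour. Luciferase induction was read by bioluminescence, fitted upward relative to 17beta-estradiol.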

[15] = biological target: Estrogen receptor (Homo sapiens) (UniProt P03372); test: CCTE_Deisenroth_AIME_96WELL_LUC_Active: CCTE's 96-well Estrogen Receptor Transactivation Assay with AIME metabolic competence (ERTA luciferase; metabolism positive), Deisenroth Lab (AID 2284023; active means hit-call score of the fitted dose curve at least 0.9, where 1 is the maximum)
Method in brief: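 Chemicals pre-incubated 2 h with alginate-immobilized phenobarbital/beta-naphthoflavone-induced male Sprague Dawley rat liver S9, then medium transferred to VM7Luc4E2 cells for 24 h luciferase read-out. 10-point series 0.002 - 200 uM; fitted relative to 17beta-estradiol.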

[16] = biological target: Estrogen receptor (Homo sapiens) (UniProt P03372); test: CCTE_Deisenroth_AIME_96WELL_LUC_Inactive: CCTE's 96-well Estrogen Receptor Transactivation Assay without AIME metabolic competence (ERTA luciferase; metabolism negative), Deisenroth Lab (AID 2284025; active means hit-call score of the fitted dose curve at least 0.9, where 1 is the maximum)
Method in brief: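 VM7Luc4E2 breast cells, luciferase read 24 h after dosing with medium pre-incubated 2 h on alginate-water lids (metabolism negative). 10-point series 0.002–200 uM, single technical replicate, n≥4; fit relative to 17beta-estradiol.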

[17] = CCTE_Harrill_HTTr_CellCount_MCF7: CCTE's Cell Proliferation Assessment for the High-Throughput Transcriptomics (HTTr) Platform, Harrill Lab (AID 2284012; active means hit-call score of the fitted dose curve at least 0.9, where 1 is the maximum;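 further: cells exposed to compound for six hours; intended direction is loss of nuclei count meaning fewer cells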)
Method in brief: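 MCF-7 cells were exposed for 6 h to an eight-point dilution series; Hoechst-labeled nuclei were counted by high content imaging. Curves were fitted bidirectionally against DMSO as negative control and baseline, with signal loss indicating reduced cell count.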

[18] = CCTE_Deisenroth_AIME_96WELL_CTox_Active: Cytotoxicity Assessment (CTOX) in CCTE's 96-well Estrogen Receptor Transactivation Assay with AIME metabolic competence (metabolism positive), Deisenroth Lab (AID 2284028; active means hit-call score of the fitted dose curve at least 0.9, where 1 is the maximum)
Method in brief: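 Chemicals (0.002–200 uM) were first incubated 2 h with alginate-immobilized phenobarbital/beta-naphthoflavone-induced male rat liver S9; conditioned medium then went onto VM7Luc4E2 cells for 24 h, with viability read by protease-substrate fluorescence, fitted bidirectionally.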

[19] = CCTE_Deisenroth_AIME_96WELL_CTox_Inactive: Cytotoxicity Assessment (CTOX) in CCTE's 96-well Estrogen Receptor Transactivation Assay without AIME metabolic competence (metabolism negative), Deisenroth Lab (AID 2284029; active means hit-call score of the fitted dose curve at least 0.9, where 1 is the maximum)
Method in brief: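 Chemicals (10-point series, 0.002-200 uM) were incubated 2 h with alginate-water microspheres lacking S9. The conditioned medium was then transferred onto VM7Luc4E2 cells for 24 h. Viability was measured by protease-substrate cleavage to a fluorescent probe, with loss of signal fitted bidirectionally; n≥4 experimental replicates.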

[20] = CCTE_Deisenroth_AIME_384WELL_CTox_Inactive: Cytotoxicity Assessment (CTOX) in CCTE's 384-well Estrogen Receptor Transactivation Assay without AIME metabolic competence (metabolism negative), Deisenroth Lab (AID 2284039; active means hit-call score of the fitted dose curve at least 0.9, where 1 is the maximum;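 further: cell viability via live-cell protease substrate cleaved to fluorescent probe; cells exposed 24 h to medium preincubated 2 h with alginate-water beads without S9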)
Method in brief: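 VM7Luc4E2 human breast cells received conditioned medium from a 2 h incubation of chemical with alginate-water microspheres (no S9), then were exposed 24 h. Viability was read as protease-substrate cleavage to a fluorescent probe; loss of signal was fitted bidirectionally over 0.002–200 uM.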

Measured: AC50

COC(=O)[C@H](Cc1ccccc1)NC(=O)[C@@H](N)CC(=O)O (H-Asp-Phe-OMe)
inactive: [1] | [2] | [3] | [4] | [5] | [6] | [8] | [9] | [10] | [11] | [12] | [13] | [14]
active: [7] 15 µM

CCCC(C)C(=O)OCC (stereo not given)
inactive: [1] | [2] | [3] | [4] | [5] | [6] | [7] | [8] | [9]

c1ccc(Nc2cccc3ccccc23)cc1
active: [1] 1.25 µM | [2] 5.6 µM | [3] 4.86 µM | [6] 1.86 µM | [15] 17.7 µM | [8] 0.465 µM | [16] 12.7 µM | [9] 5.12 µM
inactive: [4] | [5] | [7]

COc1ccc(-c2coc3cc(O)cc(O)c3c2=O)cc1
inactive: [17]
active: [15] 2.14 µM | [16] 0.971 µM | [18] 75.9 µM | [19] 156 µM

CCCCNS(=O)(=O)c1ccccc1
inactive: [10] | [11] | [12] | [13] | [14]

C=C1C[C@H]2[C@@H]3C=C(C)C4=CC(=O)CC[C@]4(C)[C@H]3CC[C@]2(C)[C@@]1(OC(C)=O)C(C)=O
inactive: [17] | [10] | [13] | [14] | [20]

C=C[C@@]1(C)CC(=O)[C@]2(O)[C@@]3(C)[C@@H](O)CCC(C)(C)[C@@H]3[C@H](O)[C@H](OC(C)=O)[C@@]2(C)O1
active: [13] 19.8 µM
inactive: [17] | [14] | [20]

O=C(O)CCC(=O)O
inactive: [17] | [10] | [13] | [14] | [20]

CCOC(=O)C1=NOC(c2ccccc2)(c2ccccc2)C1
inactive: [17] | [10] | [14] | [20]

CC(CCC(=O)O)(c1ccc(O)cc1)c1ccc(O)cc1
active: [10] 100 µM | [14] 71.4 µM
inactive: [1] | [2] | [3] | [4] | [5] | [6] | [7] | [8] | [9] | [13] | [20]
